Results reported in PubChem BioAssay.
The source made the active and inactive calls. Unless noted, no rule for the calls is given here.

How the values were obtained:
[1] = kinase inhibitors against Plasmodium liver-stage infection, cell-based, known kinase inhibitor set, luminescence, hepatoma host viability (AID 624392); settings: Plasmodium liver stage in hepatoma cells, luciferase luminescence, concentration not given here; liver cell % of control: measured here: host liver cell viability; parasite % of control: stronger effect = lower value;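 also: infected cells incubated roughly two days before readout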
[2] = modulators of glucocorticoid suppression of NF-kB, cell-based, luciferase, IL-1B stimulus, dexamethasone (AID 624486); settings: NF-kB luciferase reporter, IL-1B + dexamethasone, luminescence; percent of negative control (+Dex): actives lie on both sides, concentration not given here; z-score: measured here: IL-1B alone, no Dex;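 as to percent of negative control (+Dex): 100% = mean signal of vehicle control wells on the plate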
[3] = kinase inhibitors altering Pseudomonas killing of worms, whole organism (AID 651566);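 also: tested at 14 µM; sign flipped so higher z means a lower ratio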; settings: C. elegans killed by P. aeruginosa, survival ratio
[4] = activators of macrophage pro-inflammatory response, cell-based, murine, luminescence (AID 652131); settings: murine macrophage pro-inflammatory reporter, stronger effect = higher value
[5] = biological target: Cellular tumor antigen p53 (Homo sapiens) (UniProt P04637); test: kinase inhibitors altering GFP-p53 stability in HPV16-positive cells, imaging, known kinase inhibitor set, EGFP/DsRed ratio (AID 1053116); settings: stronger effect = higher value; EGFP object count: measured here: GFP-p53 positive objects count;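 also: cells exposed to compounds for 24 h at 37 °C before reading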
[6] = IRF3 reporter activation in THP-1 macrophages, cell-based, PMA-stimulated THP-1, luminescence (AID 1053176); settings: PMA-differentiated THP-1, IRF3 reporter luminescence; stronger effect = higher value
[7] = survival rescue of mitochondrial mutant cells in low glucose, primary screen, MELAS cybrids, Rieske KO mouse fibroblasts, CellTiter-Glo (AID 1508586;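 active = mean z-score across replicates of 1.96 or higher in either the MELAS or the Rieske mutant cell line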;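 also: z relative to plate mean and SD of compound and empty wells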)
[8] = MELAS cybrid survival, CellTiter-Glo 48 h, stronger effect = higher value
[9] = Rieske KO mouse fibroblast survival, CellTiter-Glo 72 h

Chain of Cellular tumor antigen p53 (Homo sapiens) (P04637 whole entry, looked up): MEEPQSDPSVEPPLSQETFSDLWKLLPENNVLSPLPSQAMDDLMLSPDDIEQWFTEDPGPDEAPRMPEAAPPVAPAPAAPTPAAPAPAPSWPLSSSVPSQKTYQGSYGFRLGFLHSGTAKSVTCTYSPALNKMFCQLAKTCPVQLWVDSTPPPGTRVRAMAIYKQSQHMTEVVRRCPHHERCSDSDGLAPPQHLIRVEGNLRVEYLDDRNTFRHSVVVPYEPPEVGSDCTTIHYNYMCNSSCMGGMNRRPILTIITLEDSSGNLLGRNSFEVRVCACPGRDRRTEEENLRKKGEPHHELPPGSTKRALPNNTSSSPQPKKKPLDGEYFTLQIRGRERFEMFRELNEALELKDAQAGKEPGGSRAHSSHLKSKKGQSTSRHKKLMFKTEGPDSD

| Compound | liver cell % of control [1] [%] | parasite % of control [1] | percent of negative control (+Dex) [2] | z-score [2] | z-score [3] | z-score [4] | EGFP object count [5] | EGFP/DsRed ratio [5] | fraction signal [6] | z-score [7, 8] | z-score [7, 9] |
| --- | --- | --- | --- | --- | --- | --- | --- | --- | --- | --- | --- |
| CS(=O)(=O)Nc1ccc(-c2ccc3c(NC(=O)C4CC4)n[nH]c3c2)cc1 | 98.9 | 96.9% (inactive) | 94% (inactive) | 0.82 | 0.39 (inactive) | -0.745 (inactive) | 3 | 0.0815 (inactive) | -0.009 (inactive) | 0.24 (inactive) | -0.0618 |
| Cc1nnc(-c2cccc(-c3ccc(C(=O)NCC4CC4)cc3)c2)o1 | 102 | 99.2% (inactive) | 89.5% (inactive) | -0.24 | 0.175 (inactive) | -0.114 (inactive) | 4 | 0.0445 (inactive) | -0.01 (inactive) | 0.518 (inactive) | 0.121 |
| CCn1c(-c2nonc2N)nc2c(C#CC(C)(C)O)ncc(OC[C@@H]3CCCN3)c21 | 81.5 | 41.7% (inactive) | 104% (inactive) | -0.32 | -0.14 (inactive) | 5.3 (inactive) | 11.5 | 0.291 (inactive) | 0.0025 (inactive) | -0.59 (inactive) | -0.205 |
| CNC(=O)c1cccc(C#Cc2cncnc2Nc2ccc(OCc3cccc(F)c3)c(Cl)c2)c1 | 105 | 143% (inactive) | 78% (inactive) | -0.47 | 0.59 (inactive) | -0.769 (inactive) | 1 | 0.0111 (inactive) | 0.003 (inactive) | -1.16 (inactive) | -0.232 |
| NS(=O)(=O)c1ccc(N=Nc2c(O)[nH]c3ccc(Cl)cc23)cc1 | 91.6 | 111% (inactive) | 112% (inactive) | 0.905 | 0.005 (inactive) | 0.24 (inactive) | 6.5 | 0.227 (inactive) | 0.0005 (inactive) | 1.43 (inactive) | -0.311 |
| CN(C)CCOc1ccc(-c2cc(-c3ccc4c(c3)CC/C4=N/O)c(-c3ccncc3)o2)cc1 | 77.4 | 441% (inactive) | 130% (inactive) | 0.59 | 0.205 (inactive) | -0.386 (inactive) | 48 | 1.74 (active) | 0.045 (inactive) | 0.463 (inactive) | -0.429 |
| Fc1ccc(-c2ncn(C3CCNCC3)c2-c2ccnc(Oc3ccc4c(c3)OCO4)n2)cc1 | 71.9 | 187% (inactive) | 107% (inactive) | 0.635 | 0.22 (inactive) | 0.062 (inactive) | 6.5 | 0.159 (inactive) | -0.0065 (inactive) | -0.249 (inactive) | -0.36 |
| O=C(Nc1n[nH]c2nc(-c3ccco3)c(Br)cc12)C1CC1 | 109 | 102% (inactive) | 95% (inactive) | 0.68 | -0.17 (inactive) | 0.441 (inactive) | 4 | 0.447 (inactive) | -0.002 (inactive) | -1.24 (inactive) | 0.037 |
| NS(=O)(=O)c1cccc(-c2ccc3c(NC(=O)C4CC4)n[nH]c3c2)c1 | 97.5 | 241% (inactive) | 90.5% (inactive) | 0.225 | -0.22 (inactive) | -0.069 (inactive) | 4 | 0.0329 (inactive) | -0.0015 (inactive) | -0.0262 (inactive) | -0.475 |
| Nc1ncc(-c2cccc(S(N)(=O)=O)c2)c2scc(-c3ccc(F)c(Cl)c3)c12 | 86.2 | 63% (inactive) | 101% (inactive) | -0.045 | 0.425 (inactive) | 0.178 (inactive) | 7 | 0.225 (inactive) | -0.008 (inactive) | -0.767 (inactive) | -0.224 |
| CCn1c(-c2nonc2N)nc2ccncc21 | 99.1 | 98.3% (inactive) | 93.5% (inactive) | -0.26 | -0.61 (inactive) | -0.193 (inactive) | 4 | 0.405 (inactive) | -0.004 (inactive) | -0.197 (inactive) | -0.472 |
| CS(=O)(=O)CCNCc1ccc(-c2ccc3ncnc(Nc4ccc(OCc5cccc(C(F)(F)F)c5)cc4)c3c2)o1 | 91.4 | 126% (inactive) | 85% (inactive) | -0.68 | -0.1 (inactive) | 0.289 (inactive) | 4.5 | 0.109 (inactive) | 0.018 (inactive) | 0.798 (inactive) | -0.393 |
| COc1ccc(-c2ccncc2)cc1C(N)=O | 85.3 | 135% (inactive) | 90% (inactive) | -0.52 | 0.46 (inactive) | 0.337 (inactive) | 4 | 0.12 (inactive) | -0.004 (inactive) | -0.169 (inactive) | -0.232 |
| FC(F)(F)c1cccc(Nc2nccc(-c3cnn4nc(-c5ccccc5)ccc34)n2)c1 | 97.2 | 79.6% (inactive) | 86.5% (inactive) | -0.085 | 1.3 (inactive) | -0.793 (inactive) | 4.5 | 0.154 (inactive) | -0.0005 (inactive) | 1.22 (inactive) | -0.183 |
